# From publication PMC7862700, “An all-to-all approach to the identification of sequence-specific readers for epigenetic DNA modifications on cytosine”
# Tests used:
# Test in all cases: DAPPL (digital affinity profiling via proximity ligation, sequencing); 10 mM Tris-HCl pH 7.5, 50 mM NaCl, 1 mM DTT, 4% glycerol, room temperature, 30 min; GST-TFs on glutathione beads, 16-mer random dsDNA library, 0.1% formaldehyde crosslink after washing; high values mean tight binding
# [1] = molecular target: T1, FLI1 (Homo sapiens, UniProt Q01543 1-452); conditions: protein: recombinant; tags: N-terminal GST; dsDNA, one strand shown
# T1 sequence: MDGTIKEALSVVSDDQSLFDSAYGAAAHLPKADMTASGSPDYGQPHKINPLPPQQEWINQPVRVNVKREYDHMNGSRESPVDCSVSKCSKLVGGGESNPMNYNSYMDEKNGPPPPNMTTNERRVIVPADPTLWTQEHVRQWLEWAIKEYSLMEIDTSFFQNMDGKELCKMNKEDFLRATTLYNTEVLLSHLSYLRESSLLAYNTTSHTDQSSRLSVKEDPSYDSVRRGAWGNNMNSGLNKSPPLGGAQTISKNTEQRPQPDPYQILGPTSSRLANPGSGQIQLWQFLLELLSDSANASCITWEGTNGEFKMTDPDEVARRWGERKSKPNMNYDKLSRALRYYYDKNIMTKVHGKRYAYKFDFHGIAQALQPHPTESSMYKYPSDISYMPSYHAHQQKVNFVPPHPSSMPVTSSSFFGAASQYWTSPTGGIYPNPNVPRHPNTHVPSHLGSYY
# Outline: (§1)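 After expression in yeast as GST fusions, human transcription factors were bound to glutathione beads, DNA-barcoded and mixed with a tag-only sample. The pools were incubated with 200 nmole of a 16-mer random double-stranded DNA library in Tris/NaCl/DTT/glycerol buffer (30 min, room temperature), washed and crosslinked with 0.1% formaldehyde. Proximity ligation with BsaI/T4 ligase ran for 1 h at 37 °C, before PCR amplification and sequencing on an Illumina NextSeq500. Binding signal is a hexamer's read frequency for a factor divided by its frequency for the tag-only sample.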
# [2] = molecular target: T2, ELK1 (Homo sapiens, UniProt P19419 1-428); conditions: protein: recombinant; tags: N-terminal GST; dsDNA, one strand shown
# T2 sequence: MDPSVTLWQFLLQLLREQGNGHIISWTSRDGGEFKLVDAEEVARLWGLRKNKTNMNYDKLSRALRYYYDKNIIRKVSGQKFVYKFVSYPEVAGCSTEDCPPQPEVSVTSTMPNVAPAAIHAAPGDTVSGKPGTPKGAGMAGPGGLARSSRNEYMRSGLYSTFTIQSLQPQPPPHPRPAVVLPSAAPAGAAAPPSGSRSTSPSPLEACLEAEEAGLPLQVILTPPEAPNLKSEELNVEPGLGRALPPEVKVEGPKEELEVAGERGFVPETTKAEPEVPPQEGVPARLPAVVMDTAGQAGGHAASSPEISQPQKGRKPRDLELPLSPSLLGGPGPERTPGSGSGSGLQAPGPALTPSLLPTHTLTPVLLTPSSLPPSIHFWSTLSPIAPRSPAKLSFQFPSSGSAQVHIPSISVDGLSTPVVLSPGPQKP
# Outline: as §1
# [3] = molecular target: T3, GABPA (Homo sapiens, UniProt Q06546 1-454); conditions: protein: recombinant; tags: N-terminal GST; dsDNA, one strand shown
# T3 sequence: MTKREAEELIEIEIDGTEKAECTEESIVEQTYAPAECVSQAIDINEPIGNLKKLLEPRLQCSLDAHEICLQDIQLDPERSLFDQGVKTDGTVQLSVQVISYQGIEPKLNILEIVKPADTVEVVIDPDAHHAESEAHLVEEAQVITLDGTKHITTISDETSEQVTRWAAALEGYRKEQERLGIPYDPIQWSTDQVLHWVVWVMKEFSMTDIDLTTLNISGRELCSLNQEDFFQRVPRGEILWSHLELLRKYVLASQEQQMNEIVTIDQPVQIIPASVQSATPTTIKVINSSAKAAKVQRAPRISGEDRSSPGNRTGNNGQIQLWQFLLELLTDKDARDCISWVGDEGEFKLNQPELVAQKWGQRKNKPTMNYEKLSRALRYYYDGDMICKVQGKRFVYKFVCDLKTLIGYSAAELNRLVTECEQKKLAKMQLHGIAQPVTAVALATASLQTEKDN
# Outline: as §1
# [4] = molecular target: T4, ERG (Homo sapiens, UniProt P11308 1-479); conditions: protein: recombinant; tags: N-terminal GST; dsDNA, one strand shown
# T4 sequence: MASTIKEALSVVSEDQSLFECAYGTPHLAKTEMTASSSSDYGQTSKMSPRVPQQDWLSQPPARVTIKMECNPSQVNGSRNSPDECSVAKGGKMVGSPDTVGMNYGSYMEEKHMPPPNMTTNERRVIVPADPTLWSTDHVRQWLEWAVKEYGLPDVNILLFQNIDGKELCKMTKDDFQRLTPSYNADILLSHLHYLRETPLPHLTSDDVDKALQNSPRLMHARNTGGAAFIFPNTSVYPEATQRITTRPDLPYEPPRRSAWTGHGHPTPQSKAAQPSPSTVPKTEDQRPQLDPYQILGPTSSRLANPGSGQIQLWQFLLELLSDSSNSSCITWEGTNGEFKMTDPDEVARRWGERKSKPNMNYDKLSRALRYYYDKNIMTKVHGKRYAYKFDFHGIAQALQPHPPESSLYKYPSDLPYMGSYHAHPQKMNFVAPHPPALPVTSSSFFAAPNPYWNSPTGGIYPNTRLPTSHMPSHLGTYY
# Outline: as §1
# [5] = molecular target: ELF1 (Homo sapiens, UniProt P32519 1-619); conditions: protein: recombinant; tags: N-terminal GST; dsDNA, one strand shown
# Outline: as §1
# [6] = molecular target: T5, EHF (Homo sapiens, UniProt Q9NZC4 1-300); conditions: protein: recombinant; tags: N-terminal GST; dsDNA, one strand shown
# T5 sequence: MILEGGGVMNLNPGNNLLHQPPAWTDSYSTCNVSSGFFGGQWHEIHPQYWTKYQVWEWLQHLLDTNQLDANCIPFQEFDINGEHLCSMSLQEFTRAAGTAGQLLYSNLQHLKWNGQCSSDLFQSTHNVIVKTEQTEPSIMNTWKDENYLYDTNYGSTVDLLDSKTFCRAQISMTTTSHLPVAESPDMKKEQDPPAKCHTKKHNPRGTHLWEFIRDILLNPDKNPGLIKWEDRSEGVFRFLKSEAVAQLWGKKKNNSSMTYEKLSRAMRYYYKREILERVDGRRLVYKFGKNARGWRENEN
# Outline: as §1
# [7] = molecular target: SPI1 (Homo sapiens, UniProt P17947 1-270); conditions: protein: recombinant; tags: N-terminal GST; dsDNA, one strand shown
# Outline: as §1
# [8] = molecular target: SPIB (Homo sapiens, UniProt Q01892 1-262); conditions: protein: recombinant; tags: N-terminal GST; dsDNA, one strand shown
# Outline: as §1
# [9] = molecular target: T6, ELK3 (Homo sapiens, UniProt P41970 1-407); conditions: protein: recombinant; tags: N-terminal GST; dsDNA, one strand shown
# T6 sequence: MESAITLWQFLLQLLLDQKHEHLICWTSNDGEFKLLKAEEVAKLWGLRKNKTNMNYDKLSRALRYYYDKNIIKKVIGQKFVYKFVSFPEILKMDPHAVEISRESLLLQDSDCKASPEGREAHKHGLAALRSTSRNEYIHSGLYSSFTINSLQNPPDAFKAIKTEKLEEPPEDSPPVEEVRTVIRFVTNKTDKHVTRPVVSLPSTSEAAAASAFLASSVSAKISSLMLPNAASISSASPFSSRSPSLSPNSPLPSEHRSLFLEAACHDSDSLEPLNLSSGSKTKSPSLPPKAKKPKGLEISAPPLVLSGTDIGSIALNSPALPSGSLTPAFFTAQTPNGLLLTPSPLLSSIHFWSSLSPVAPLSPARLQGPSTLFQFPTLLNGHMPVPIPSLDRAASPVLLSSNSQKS
# Outline: as §1
# [10] = molecular target: T7, FEV (Homo sapiens, UniProt Q99581 1-238); conditions: protein: recombinant; tags: N-terminal GST; dsDNA, one strand shown
# T7 sequence: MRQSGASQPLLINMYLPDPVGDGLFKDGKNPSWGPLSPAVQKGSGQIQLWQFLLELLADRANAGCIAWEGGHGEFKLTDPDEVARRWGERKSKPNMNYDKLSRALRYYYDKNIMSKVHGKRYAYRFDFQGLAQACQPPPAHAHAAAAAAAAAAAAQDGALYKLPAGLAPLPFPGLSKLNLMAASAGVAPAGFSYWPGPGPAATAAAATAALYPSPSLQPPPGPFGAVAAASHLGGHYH
# Outline: as §1
# [11] = molecular target: ETV5 (Homo sapiens, UniProt P41161 1-510); conditions: protein: recombinant; tags: N-terminal GST; dsDNA, one strand shown
# Outline: as §1
# [12] = molecular target: HSF1 (Homo sapiens, UniProt Q00613 1-529); conditions: protein: recombinant; tags: N-terminal GST; chain copies: 3; dsDNA, one strand shown
# Outline: as §1
# [13] = molecular target: T8, SPIC (Homo sapiens, UniProt Q8N5J4 1-248); conditions: protein: recombinant; tags: N-terminal GST; dsDNA, one strand shown
# T8 sequence: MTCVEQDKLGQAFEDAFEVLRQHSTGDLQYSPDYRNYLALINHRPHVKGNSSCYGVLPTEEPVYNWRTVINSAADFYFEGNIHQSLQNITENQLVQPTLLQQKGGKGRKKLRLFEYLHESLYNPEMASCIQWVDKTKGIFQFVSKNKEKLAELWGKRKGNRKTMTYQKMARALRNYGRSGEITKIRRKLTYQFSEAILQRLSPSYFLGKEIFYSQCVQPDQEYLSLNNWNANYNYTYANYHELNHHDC
# Outline: as §1
# [14] = molecular target: ELF4 (Homo sapiens, UniProt Q99607 1-663); conditions: protein: recombinant; tags: N-terminal GST; dsDNA, one strand shown
# Outline: as §1
# [15] = molecular target: T9, ELK4 (Homo sapiens, UniProt P28324-2 1-405); conditions: protein: recombinant; tags: N-terminal GST; dsDNA, one strand shown
# T9 sequence: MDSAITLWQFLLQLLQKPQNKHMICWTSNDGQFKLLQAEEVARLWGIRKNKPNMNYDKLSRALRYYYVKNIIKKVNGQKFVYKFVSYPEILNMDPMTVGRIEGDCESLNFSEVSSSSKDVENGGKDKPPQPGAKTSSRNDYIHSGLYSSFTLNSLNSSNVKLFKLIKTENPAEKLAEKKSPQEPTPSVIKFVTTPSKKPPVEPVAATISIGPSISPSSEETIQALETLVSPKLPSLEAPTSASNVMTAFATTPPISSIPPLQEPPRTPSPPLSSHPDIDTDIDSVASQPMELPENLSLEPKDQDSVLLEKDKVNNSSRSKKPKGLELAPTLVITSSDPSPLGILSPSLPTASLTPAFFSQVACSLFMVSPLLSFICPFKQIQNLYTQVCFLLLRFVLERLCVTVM
# Outline: as §1
# [16] = molecular target: T10, ETV2 (Homo sapiens, UniProt O00321 1-342); conditions: protein: recombinant; tags: N-terminal GST; dsDNA, one strand shown
# T10 sequence: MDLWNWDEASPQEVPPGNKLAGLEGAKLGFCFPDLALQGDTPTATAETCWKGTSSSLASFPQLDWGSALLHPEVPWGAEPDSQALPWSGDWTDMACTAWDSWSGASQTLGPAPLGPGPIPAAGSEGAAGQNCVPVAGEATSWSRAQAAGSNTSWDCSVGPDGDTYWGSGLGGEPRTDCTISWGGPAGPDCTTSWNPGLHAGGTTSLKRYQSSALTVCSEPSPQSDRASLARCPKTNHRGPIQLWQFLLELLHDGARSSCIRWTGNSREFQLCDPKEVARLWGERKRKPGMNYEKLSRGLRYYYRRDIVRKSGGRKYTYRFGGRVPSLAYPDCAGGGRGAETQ
# Outline: as §1
# [17] = molecular target: T11, ELF3 (Homo sapiens, UniProt P78545 1-371); conditions: protein: recombinant; tags: N-terminal GST; dsDNA, one strand shown
# T11 sequence: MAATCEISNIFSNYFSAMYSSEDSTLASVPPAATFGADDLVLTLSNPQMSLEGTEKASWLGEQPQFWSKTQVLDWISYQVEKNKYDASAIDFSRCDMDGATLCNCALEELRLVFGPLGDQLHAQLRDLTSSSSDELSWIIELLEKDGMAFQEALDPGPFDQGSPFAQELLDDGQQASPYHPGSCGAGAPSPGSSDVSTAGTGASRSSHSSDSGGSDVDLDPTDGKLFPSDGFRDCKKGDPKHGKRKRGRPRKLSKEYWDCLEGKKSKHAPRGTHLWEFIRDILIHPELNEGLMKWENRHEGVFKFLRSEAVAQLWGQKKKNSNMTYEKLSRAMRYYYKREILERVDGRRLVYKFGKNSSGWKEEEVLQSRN
# Outline: as §1
# [18] = molecular target: CRX (Homo sapiens, UniProt O43186 1-299); conditions: protein: recombinant; tags: N-terminal GST; dsDNA, one strand shown
# Outline: as §1
# [19] = molecular target: ETV1 (Homo sapiens, UniProt P50549 1-477); conditions: protein: recombinant; tags: N-terminal GST; dsDNA, one strand shown
# Outline: as §1
# Chain of ELF1 (P32519 whole entry): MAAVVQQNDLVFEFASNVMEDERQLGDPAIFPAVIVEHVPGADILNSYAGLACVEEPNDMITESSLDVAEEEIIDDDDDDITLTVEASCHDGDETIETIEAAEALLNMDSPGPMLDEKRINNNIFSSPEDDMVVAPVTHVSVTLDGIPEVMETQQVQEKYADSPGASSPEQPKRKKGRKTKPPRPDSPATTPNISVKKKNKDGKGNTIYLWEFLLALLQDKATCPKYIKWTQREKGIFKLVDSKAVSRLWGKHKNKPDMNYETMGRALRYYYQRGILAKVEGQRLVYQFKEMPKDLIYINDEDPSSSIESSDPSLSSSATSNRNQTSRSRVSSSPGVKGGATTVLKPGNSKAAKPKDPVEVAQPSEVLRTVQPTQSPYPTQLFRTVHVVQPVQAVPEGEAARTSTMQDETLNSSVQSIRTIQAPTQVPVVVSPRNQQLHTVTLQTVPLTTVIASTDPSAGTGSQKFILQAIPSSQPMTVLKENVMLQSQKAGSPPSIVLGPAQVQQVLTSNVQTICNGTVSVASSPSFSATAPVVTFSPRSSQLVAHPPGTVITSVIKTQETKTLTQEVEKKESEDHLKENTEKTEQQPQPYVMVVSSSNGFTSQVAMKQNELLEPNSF
# Chain of HSF1 (Q00613 whole entry): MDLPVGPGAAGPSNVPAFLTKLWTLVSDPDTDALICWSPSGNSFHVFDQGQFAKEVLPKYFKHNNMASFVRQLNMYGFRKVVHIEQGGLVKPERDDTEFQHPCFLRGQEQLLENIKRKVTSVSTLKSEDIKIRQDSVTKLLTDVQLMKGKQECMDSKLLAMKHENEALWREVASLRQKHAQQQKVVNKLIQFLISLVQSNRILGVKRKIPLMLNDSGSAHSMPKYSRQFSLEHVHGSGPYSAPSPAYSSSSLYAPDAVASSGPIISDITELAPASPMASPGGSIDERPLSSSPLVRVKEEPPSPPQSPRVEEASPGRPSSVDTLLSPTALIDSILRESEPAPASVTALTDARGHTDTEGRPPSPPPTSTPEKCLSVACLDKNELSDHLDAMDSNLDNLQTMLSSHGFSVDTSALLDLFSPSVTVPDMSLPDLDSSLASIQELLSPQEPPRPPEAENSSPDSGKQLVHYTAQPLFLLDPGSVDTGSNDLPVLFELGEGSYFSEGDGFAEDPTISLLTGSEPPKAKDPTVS
# Chain of ELF4 (Q99607 whole entry): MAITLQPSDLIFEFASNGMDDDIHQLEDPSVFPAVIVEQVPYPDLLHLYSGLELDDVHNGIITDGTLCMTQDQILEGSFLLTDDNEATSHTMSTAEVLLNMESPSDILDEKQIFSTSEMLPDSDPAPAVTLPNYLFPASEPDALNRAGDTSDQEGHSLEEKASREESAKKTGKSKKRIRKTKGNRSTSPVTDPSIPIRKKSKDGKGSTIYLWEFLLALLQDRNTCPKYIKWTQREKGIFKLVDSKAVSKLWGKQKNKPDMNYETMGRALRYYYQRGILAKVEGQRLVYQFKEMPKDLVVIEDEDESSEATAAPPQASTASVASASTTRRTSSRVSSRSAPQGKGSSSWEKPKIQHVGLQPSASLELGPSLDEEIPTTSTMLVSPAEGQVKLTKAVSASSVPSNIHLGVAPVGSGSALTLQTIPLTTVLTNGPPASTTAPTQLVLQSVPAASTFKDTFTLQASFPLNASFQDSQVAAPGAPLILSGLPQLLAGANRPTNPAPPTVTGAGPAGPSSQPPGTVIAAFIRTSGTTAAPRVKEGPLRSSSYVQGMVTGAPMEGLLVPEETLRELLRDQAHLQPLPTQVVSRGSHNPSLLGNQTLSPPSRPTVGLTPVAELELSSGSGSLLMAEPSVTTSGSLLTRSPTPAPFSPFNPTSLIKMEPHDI
# Chain of ETV1 (P50549 whole entry): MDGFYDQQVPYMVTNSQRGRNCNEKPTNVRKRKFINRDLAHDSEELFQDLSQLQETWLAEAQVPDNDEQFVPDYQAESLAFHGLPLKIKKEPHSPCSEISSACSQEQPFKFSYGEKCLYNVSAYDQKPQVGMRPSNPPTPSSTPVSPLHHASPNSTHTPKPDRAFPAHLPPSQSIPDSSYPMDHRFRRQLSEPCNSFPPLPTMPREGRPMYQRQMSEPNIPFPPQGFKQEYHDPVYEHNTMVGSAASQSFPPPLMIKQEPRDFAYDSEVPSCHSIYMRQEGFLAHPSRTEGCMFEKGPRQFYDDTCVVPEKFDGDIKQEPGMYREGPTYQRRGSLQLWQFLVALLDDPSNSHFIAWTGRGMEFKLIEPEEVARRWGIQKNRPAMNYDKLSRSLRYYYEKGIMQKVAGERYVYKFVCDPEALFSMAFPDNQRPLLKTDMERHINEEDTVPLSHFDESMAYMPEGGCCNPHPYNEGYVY
# Chain of ETV5 (P41161 whole entry): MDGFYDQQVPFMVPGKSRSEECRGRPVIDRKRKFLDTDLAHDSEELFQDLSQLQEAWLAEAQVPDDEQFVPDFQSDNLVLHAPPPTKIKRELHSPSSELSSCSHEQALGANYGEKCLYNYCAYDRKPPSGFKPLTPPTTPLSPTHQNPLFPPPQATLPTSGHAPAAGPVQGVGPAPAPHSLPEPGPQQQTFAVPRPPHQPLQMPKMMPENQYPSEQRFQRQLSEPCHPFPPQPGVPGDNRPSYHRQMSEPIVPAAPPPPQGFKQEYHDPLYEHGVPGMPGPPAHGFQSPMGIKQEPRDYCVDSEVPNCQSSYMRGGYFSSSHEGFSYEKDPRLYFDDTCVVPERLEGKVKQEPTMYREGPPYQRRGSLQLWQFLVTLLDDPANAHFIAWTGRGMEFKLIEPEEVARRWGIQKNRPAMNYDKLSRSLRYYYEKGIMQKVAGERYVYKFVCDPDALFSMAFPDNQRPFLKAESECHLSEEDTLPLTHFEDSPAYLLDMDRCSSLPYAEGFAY
# Chain of SPIB (Q01892 whole entry): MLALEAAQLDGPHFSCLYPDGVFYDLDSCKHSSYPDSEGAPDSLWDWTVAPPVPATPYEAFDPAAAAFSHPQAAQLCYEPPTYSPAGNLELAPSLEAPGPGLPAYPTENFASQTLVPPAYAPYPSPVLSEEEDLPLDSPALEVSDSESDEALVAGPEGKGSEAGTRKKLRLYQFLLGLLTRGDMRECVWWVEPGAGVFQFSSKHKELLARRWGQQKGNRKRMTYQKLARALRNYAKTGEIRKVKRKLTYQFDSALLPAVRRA
# Chain of CRX (O43186 whole entry): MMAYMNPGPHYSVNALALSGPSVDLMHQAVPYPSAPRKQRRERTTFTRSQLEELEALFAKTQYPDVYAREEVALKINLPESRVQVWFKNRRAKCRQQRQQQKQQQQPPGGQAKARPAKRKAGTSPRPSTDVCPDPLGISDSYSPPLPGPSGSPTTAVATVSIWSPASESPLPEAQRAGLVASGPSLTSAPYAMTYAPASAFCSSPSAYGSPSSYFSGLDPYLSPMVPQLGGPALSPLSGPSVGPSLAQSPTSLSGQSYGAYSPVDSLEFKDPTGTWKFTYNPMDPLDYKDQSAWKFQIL
sequence,measurement,setting,value
TCTTAT,binding signal,[1],"1.41 fold enrichment (6-mer frequency, TF over GST control)"
same,binding signal,[2],"1.33 fold enrichment (6-mer frequency, TF over GST control)"
same,binding signal,[3],"1.25 fold enrichment (6-mer frequency, TF over GST control)"
same,binding signal,[4],"1.27 fold enrichment (6-mer frequency, TF over GST control)"
same,binding signal,[5],"1.28 fold enrichment (6-mer frequency, TF over GST control)"
same,binding signal,[6],"1.16 fold enrichment (6-mer frequency, TF over GST control)"
same,binding signal,[7],"1.28 fold enrichment (6-mer frequency, TF over GST control)"
same,binding signal,[8],"1.22 fold enrichment (6-mer frequency, TF over GST control)"
same,binding signal,[9],"1.31 fold enrichment (6-mer frequency, TF over GST control)"
same,binding signal,[10],"1.27 fold enrichment (6-mer frequency, TF over GST control)"
same,binding signal,[11],"1.26 fold enrichment (6-mer frequency, TF over GST control)"
same,binding signal,[12],"1.57 fold enrichment (6-mer frequency, TF over GST control)"
same,binding signal,[13],"1.3 fold enrichment (6-mer frequency, TF over GST control)"
same,binding signal,[14],"1.21 fold enrichment (6-mer frequency, TF over GST control)"
same,binding signal,[15],"1.3 fold enrichment (6-mer frequency, TF over GST control)"
same,binding signal,[16],"1.22 fold enrichment (6-mer frequency, TF over GST control)"
same,binding signal,[17],"1.36 fold enrichment (6-mer frequency, TF over GST control)"
same,binding signal,[18],"2.21 fold enrichment (6-mer frequency, TF over GST control)"
same,binding signal,[19],"1.32 fold enrichment (6-mer frequency, TF over GST control)"
